Screening data: PubChem BioAssay, several laboratories
Abs 340nm: absorbance at 340 nm; compound absorbance at 340 nm, fold over control; fold change at 10 µM; 65,000 tested, under 10 active;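 active = at 10 µM dose, initial 340 nm absorbance at least 2 fold that of control wells; inactive = change under 2 fold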;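 also: initial absorbance extrapolated from kinetic A340 decline of NADH oxidation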
Htt clearance: mutant huntingtin protein clearance; HeLa Exon1htt(103Q)mCFP, aggregate imaging; zero = plate's median compound well; inhibition, % at 1.5 µM; 47,000 compounds, 0.42% hits; AID 853;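 active = inhibition of aggregate fluorescence above about 70%, also judged a hit by eye on the cell image, limit read from the data, passing the limit was not always enough; inconclusive = no rule stated for this call; inactive = not judged a hit on image review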;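 also: cells exposed to compound for three days before fixation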
NADH enzymes: blocks coupling enzymes of NAD/NADH assays. coupled PK/LDH NADH assays, four targets. 65,000 compounds, 0.02% hits. IC50, µM (highest dose often 10 µM), inactives show top-dose inhibition;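 active = single-dose screening hits from any of four coupled enzyme assays that gave an IC50 when retested across doses; inconclusive = no clear call, values can overlap the other calls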;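 also: the DPM-DC format reads NADH fluorescence rather than 340 nm absorbance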
M1 antagonist: M1 muscarinic receptor (rat) antagonism. P08482. CHO-M1 cells, Fluo-4 calcium, ACh EC80 antagonist mode; active compounds read low. B-score at 10 µM. 64,000 compounds, 3.4% hits;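 active = calcium fluorescence response, raw or row-and-column corrected B-score, differing from the plate sample mean either way at a set confidence level, mostly lower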
Target sequence (P08482 whole entry, looked up): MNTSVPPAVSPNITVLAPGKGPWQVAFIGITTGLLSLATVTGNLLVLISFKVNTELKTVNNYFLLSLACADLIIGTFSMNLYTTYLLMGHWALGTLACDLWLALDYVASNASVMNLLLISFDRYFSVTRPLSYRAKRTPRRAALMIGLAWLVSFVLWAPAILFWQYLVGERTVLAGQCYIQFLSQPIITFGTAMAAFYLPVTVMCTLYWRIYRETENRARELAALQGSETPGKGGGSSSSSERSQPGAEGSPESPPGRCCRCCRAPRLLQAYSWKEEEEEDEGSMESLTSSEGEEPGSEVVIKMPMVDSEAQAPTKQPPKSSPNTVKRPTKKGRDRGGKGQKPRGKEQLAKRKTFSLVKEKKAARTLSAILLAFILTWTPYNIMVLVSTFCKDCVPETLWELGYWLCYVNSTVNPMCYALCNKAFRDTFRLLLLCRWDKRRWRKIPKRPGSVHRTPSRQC
M1 ag: agonists of M1 muscarinic receptor. CHO-M1 cells, Fluo-4 calcium fluorescence, agonist mode; active compounds read high. B-score at 10 µM. 64,000 compounds, 3% hits. AID 626;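 active = fluorescence rise, raw or as B-score row- and column-corrected plate score, outside the 99.7% band of its plate's samples, either direction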
Fluor 339 460: intrinsic fluorescence of library compounds, ex339/em460 – biochemical, MLSMR library, data from DPM-DC assay, artefact control, profiling panel; 65,000 compounds, 5.5% hits; compound autofluorescence, ex339/em460 nm, NADH buffer; active compounds read high; 1 = no-compound wells, NADH background; fluorescence fold increase at 10 µM; AID 709;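 active = at 10 µM, mean starting fluorescence two-fold or more over control wells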;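 also: signal is the first read of a kinetic run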
Numbers without * were called inactive; u = inconclusive; x = no result given. An excerpt weighted towards active compounds, which were near 9.3% of everything screened.

SMILES | Abs 340nm | Htt clearance | NADH enzymes | M1 antagonist | M1 ag | Fluor 339 460
CCOc1cc2[nH]c(=O)n(CCCC(=O)NCc3ccco3)c(=O)c2cc1OCC | 1 | -19 | 6% | 0.39 | -0.28 | 2.3*
COC(=O)C1=CN(CC2CCCO2)C=C(C(=O)OC)C1c1cc(OC)c(OC)c(OC)c1 (configuration not stated) | 1.1 | x | 10% | 0.0013 | 0.89 | 2.1*
CCN(CC)Cc1c(O)ccc2c(C)c(CC(=O)OC)c(=O)oc12 | 1.2 | x | 6% | 0.49 | 0.049 | 2.4*
COc1ccc2[nH]c3c(NCCN(C(C)C)C(C)C)ncnc3c2c1 | 1.1 | -5 | 4% | -1.6 | -0.97 | 3.7*
CC(=O)c1cc2c(cc1NC(=O)CSc1nc3ccccc3o1)OCO2 | 1 | 64 | 15% | -0.49 | 0.13 | 2.4*
Cc1sc(NC(=O)c2ccco2)nc1-c1ccc2c(c1)CC(C)N2C(=O)C1CC1 (configuration not stated) | 1 | x | 6% | -3.6* | 14* | 1.3
COc1ccc2c(c1)c1ncnc(N3CCN(Cc4ccc5c(c4)OCO5)CC3)c1n2C | 1 | 42 | 6% | -0.54 | -0.47 | 3.2*
CCN1CCCC1Cn1cnc2c([nH]c3ccc(Cl)cc32)c1=O (configuration not stated) | 1.1 | -22 | 10% | -0.97 | 0.74 | 1.6
CCCc1cc(=O)oc2cc(Oc3ncccn3)ccc12 | 1.1 | x | 16% | -0.041 | 0.099 | 3.4*
CC1(C)CC(NC(=O)c2coc(=O)c(Br)c2)CC(C)(C)N1 | 1.2 | x | 14% | 0.77 | 0.68 | 2.1*
CCCc1cc(=O)oc2cc(C)c(CN3CCCC3)c(O)c12 | 1.1 | x | 2% | 0.44 | -0.95 | 1.2
CCC(C)NC(=O)CSC1=Nc2ccccc2C2=NC(CC(=O)NCc3ccccc3)C(=O)N12 (configuration not stated) | 1 | -77 | 6% | 0.45 | 0.36 | 2.1*
COC(=O)c1ccccc1NC(=O)CN(c1ccccc1)S(=O)(=O)N(C)C | 1 | x | 7% | 1.9* | 1.6 | 1.1
CCOCC(=O)Nc1c(C(=O)Nc2ccccc2OC)oc2ccccc12 | 1.1 | x | 2% | -0.19 | 0.68 | 5.1*
COC(=O)c1cccc(NC(=O)c2nn(C(C)C)c(=O)c3ccccc23)c1 | 1 | x | 7% | 0.089 | 1.5 | 1.1
CCCC(c1nnnn1Cc1ccco1)N1CCN(C(=O)c2ccco2)CC1 (configuration not stated) | 1 | x | 7% | 0.15* | -0.11 | 1.1
CCc1nc(SCC(=O)Nc2cc(C)on2)c2c(=O)n(C)c(=O)n(C)c2n1 | 1 | -374 | 2% | 0.048 | -0.32 | 1.1
COc1cc2[nH]c3c(N4CCC(C(N)=O)CC4)ncnc3c2cc1OC | 1 | -27 | 12% | -1 | 3.1 | 2.8*
COc1cc(C2N(c3ccc(Cl)cc3)C(=O)C3CCCN32)cc(OC)c1OC (configuration not stated) | 1 | 67 | 3% | 0.029 | -0.4 | 1.1
O=C(NCc1ccc2c(c1)OCO2)C1CCN(c2ncccn2)CC1 | 1 | -36 | 4% | -0.022 | -0.45 | 1.4
CCOC(=O)N1CCN(S(=O)(=O)c2ccc3c(c2)OCC(=O)N3)CC1 | 1 | 71* | 7% | 0.52 | -0.99 | 1.1
Cc1sc2ncn(CC(=O)NCCCC(=O)N3CCN(c4ncccn4)CC3)c(=O)c2c1C | 0.99 | 34 | 4% | -0.52 | 0.11 | 1.3
COCCSc1nnc(NC(=O)CSCc2ccccc2)s1 | 0.99 | u | 2% | 0.056 | -0.12 | 1
O=C(NCCCCNC(=O)c1c(F)c(F)c(F)c(F)c1F)c1c(F)c(F)c(F)c(F)c1F | 1 | x | 0% | 0.12 | 0.55 | 1.1
CC(C)C(=O)N1CCC(CN=CC2=C(O)CC(C)(C)CC2=O)CC1 | x | 1 | x | x | x | x
SMILES | Abs 340nm | Htt clearance | NADH enzymes | M1 antagonist | M1 ag | Fluor 339 460
CC(C)(NCc1ccccc1Cl)C(=O)O | 1 | x | 4% | 0.12 | -0.7 | 1.1
O=c1oc2c(CN3CCOCC3)c(O)ccc2c2c1CCC2 | 1.1 | -29 | 7% | 0.05 | -0.095 | 3.6*
Cn1c(C(=O)N2CCc3ccccc3C2)cc2c(=O)n3ccccc3nc21 | 1.1 | x | 7% | 0.46 | 2.1 | 5*
O=C(Nc1c(-c2ccccc2)nc2ccccn12)c1ccco1 | 1 | 15 | 2% | -0.065 | -0.15 | 1.1
CCOC(=O)N1CCC(Nc2c(NCCN3CCN(c4ccccc4F)CC3)c(=O)c2=O)CC1 | x | -78 | x | x | x | x
CC(=O)Nc1ccccc1N(C)S(=O)(=O)c1ccc(C)cc1 | 1 | x | 3% | -0.45 | -1.2 | 1.1
Cc1cn(C2CC3OCC3O2)c(=O)[nH]c1=O (configuration not stated) | 1 | 2 | 1% | -0.37 | -0.12 | 1
O=C(c1ccco1)N1CCN(C(c2ccccc2)c2nnnn2C2CCCC2)CC1 (configuration not stated) | x | 8 | x | x | x | x
O=c1nc2c(-c3ccccc3F)n[nH]n2c2ccccc12 | 1 | -58 | 1% | -0.62 | -0.11 | 5.1*
O=C(N1CCOCC1)N(CCN1CCOCC1)Cc1cccc(Cl)c1 | 1 | x | 2% | 0.72 | 0.16 | 1.1
CC(C)Cn1c(-c2ccc(C#N)cc2)nc2c1c(=O)[nH]c(=O)n2CC(C)C | x | 53 | x | x | x | x
CC(=O)Nc1c(-c2ccccc2)nc2ncccn12 | 1.1 | x | 4% | 0.13 | -0.49 | 2.2*
Cc1c(C)c2ccc(OCC(=O)N(C)C)c(C)c2oc1=O | 1.2 | 21 | 13% | 0.095 | -0.71 | 3.7*
CCOC(=O)c1oc2ccccc2c1NC(=O)c1ccc(S(=O)(=O)N2CCCC2)cc1 | 1 | 28 | 7% | 0.32 | -0.22 | 2.5*
CCCNC(=O)N1CCN(S(=O)(=O)c2ccc(C)c(C)c2)CC1 | 1 | 22 | 4% | 0.36 | 0.4 | 1
CC(=O)c1cc2cc(O)ccc2o1 | 1.1 | -3 | 10% | 0.85 | -0.6 | 4.4*
c1ccc(CCn2nnnc2C(c2cccs2)N2CCOCC2)cc1 (configuration not stated) | 1 | x | 3% | -0.076 | -0.31 | 1.1
COc1ccc(-c2cc(-c3ccccc3)n3ncnc3n2)cc1 | 1.1 | x | 2% | -0.33 | 2.1 | 2.4*
CCS(=O)(=O)NCCc1cc2ccc(C)cc2[nH]c1=O | 1.1 | x | 9% | 0.88 | -0.09 | 1.3
O=C(Cn1c(=O)oc2ccccc21)N1CCN(c2ccc(N3CCOCC3)nn2)CC1 | 1.1 | 12 | 12% | 0.25 | -0.34 | 2.1*
CCc1cc(=O)oc2cc(C)cc(OCc3nn[nH]n3)c12 | 1 | 26 | 8% | -0.037 | 0.4 | 3.8*
Cc1ccc(Cn2c(NCCCn3ccnc3)nc3c2c(=O)n(C)c(=O)n3C)cc1 | 0.99 | x | 7% | 0.014 | -0.0045 | 1.1
CCCOc1ccc(-c2nnc(-c3ccco3)o2)cc1 | 1 | x | 7% | -0.11 | 0.52 | 2.2*
CCCCn1c(N(CCOC(C)=O)C(C)=O)nc2ccccc21 | 1 | 37 | 3% | 1 | -0.2 | 1
CC1(C)Cc2nc(NCCN3CCOCC3)c(C#N)cc2CO1 | 1.1 | -60 | 3% | 0.23 | -0.007 | 1.1
